# Legend:
# Assay in all cases: DAPPL (digital affinity profiling via proximity ligation, sequencing); 10 mM Tris-HCl pH 7.5, 50 mM NaCl, 1 mM DTT, 4% glycerol, room temperature, 30 min; GST-TFs on glutathione beads, 16-mer random dsDNA library, 0.1% formaldehyde crosslink after washing; high values mean tight binding
# Conditions in all cases: protein: recombinant; tags: N-terminal GST; dsDNA, one strand shown
# FLI1 = target: T1, FLI1 (Homo sapiens, UniProt Q01543 1-452)
# T1 sequence: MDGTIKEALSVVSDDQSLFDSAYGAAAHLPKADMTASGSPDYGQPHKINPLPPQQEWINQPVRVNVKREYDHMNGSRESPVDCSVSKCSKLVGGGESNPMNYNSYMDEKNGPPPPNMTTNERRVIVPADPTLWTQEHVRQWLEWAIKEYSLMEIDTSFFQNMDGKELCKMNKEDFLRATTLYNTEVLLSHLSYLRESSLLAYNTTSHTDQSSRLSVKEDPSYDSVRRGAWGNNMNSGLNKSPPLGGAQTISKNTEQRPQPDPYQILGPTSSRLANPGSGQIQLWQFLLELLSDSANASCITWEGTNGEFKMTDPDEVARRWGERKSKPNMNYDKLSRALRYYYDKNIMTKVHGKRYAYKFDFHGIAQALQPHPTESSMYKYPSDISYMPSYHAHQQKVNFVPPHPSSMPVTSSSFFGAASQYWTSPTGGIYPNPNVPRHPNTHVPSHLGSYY
# Procedure, shortened: (§1)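 Yeast served to express human transcription factors as GST fusions, which were then captured on glutathione beads and labelled with DNA barcodes. Pooled with a tag-only sample, they were incubated with 200 nmole of a 16-mer random double-stranded DNA library for 30 min at room temperature in Tris/NaCl/DTT/glycerol buffer, washed, crosslinked with 0.1% formaldehyde, ligated by proximity, amplified by PCR and sequenced. Dividing each hexamer's read frequency for a factor by its frequency for the tag-only sample gives the binding signal.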
# ELK1 = target: T2, ELK1 (Homo sapiens, UniProt P19419 1-428)
# T2 sequence: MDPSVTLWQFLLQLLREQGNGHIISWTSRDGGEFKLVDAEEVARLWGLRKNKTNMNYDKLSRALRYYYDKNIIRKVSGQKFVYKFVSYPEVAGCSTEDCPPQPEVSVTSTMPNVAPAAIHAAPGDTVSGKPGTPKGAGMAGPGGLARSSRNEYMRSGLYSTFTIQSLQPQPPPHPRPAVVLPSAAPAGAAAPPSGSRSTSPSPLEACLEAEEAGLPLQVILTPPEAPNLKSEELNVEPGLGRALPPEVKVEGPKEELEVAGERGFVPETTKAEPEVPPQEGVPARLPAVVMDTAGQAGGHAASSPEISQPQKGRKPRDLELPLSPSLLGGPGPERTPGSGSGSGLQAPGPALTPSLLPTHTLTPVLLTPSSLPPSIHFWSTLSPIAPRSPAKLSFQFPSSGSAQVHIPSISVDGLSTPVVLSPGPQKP
# Procedure, shortened: as §1
# GABPA = target: T3, GABPA (Homo sapiens, UniProt Q06546 1-454)
# T3 sequence: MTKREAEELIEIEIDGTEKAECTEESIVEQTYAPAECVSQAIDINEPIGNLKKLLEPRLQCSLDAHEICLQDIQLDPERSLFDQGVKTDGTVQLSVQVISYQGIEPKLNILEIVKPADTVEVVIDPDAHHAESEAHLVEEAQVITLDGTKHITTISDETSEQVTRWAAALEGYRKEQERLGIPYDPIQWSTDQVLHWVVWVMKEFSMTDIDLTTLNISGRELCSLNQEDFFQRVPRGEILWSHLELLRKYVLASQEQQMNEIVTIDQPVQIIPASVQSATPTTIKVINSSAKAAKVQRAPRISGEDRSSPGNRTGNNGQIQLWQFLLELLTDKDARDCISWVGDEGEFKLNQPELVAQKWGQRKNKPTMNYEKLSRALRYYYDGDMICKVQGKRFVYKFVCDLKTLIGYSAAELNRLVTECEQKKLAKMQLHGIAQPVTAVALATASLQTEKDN
# Procedure, shortened: as §1
# ERG = target: T4, ERG (Homo sapiens, UniProt P11308 1-479)
# T4 sequence: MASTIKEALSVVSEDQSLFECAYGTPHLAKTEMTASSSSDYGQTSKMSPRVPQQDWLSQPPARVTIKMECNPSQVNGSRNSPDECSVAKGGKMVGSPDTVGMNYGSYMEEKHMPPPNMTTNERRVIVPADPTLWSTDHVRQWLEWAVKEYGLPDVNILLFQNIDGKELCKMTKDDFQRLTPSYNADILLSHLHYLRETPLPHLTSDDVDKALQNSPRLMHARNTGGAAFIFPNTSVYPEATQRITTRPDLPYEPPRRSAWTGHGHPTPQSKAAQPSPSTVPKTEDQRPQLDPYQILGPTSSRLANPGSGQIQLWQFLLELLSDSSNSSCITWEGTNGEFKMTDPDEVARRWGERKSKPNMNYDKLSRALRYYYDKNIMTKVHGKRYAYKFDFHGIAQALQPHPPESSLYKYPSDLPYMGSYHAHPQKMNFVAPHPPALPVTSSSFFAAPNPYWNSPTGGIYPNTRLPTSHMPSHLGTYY
# Procedure, shortened: as §1
# ELF1 = ELF1 (Homo sapiens, UniProt P32519 1-619)
# Procedure, shortened: as §1
# EHF = target: T5, EHF (Homo sapiens, UniProt Q9NZC4 1-300)
# T5 sequence: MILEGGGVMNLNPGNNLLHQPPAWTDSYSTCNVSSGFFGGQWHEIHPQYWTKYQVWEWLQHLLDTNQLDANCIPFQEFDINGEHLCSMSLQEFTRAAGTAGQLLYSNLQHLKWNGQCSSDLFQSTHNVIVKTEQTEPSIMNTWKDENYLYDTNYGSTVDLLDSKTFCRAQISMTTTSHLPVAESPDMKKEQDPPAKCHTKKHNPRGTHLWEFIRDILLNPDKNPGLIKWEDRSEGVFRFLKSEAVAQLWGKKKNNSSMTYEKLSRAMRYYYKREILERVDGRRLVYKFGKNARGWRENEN
# Procedure, shortened: as §1
# SPI1 = SPI1 (Homo sapiens, UniProt P17947 1-270)
# Procedure, shortened: as §1
# SPIB = SPIB (Homo sapiens, UniProt Q01892 1-262)
# Procedure, shortened: as §1
# ELK3 = target: T6, ELK3 (Homo sapiens, UniProt P41970 1-407)
# T6 sequence: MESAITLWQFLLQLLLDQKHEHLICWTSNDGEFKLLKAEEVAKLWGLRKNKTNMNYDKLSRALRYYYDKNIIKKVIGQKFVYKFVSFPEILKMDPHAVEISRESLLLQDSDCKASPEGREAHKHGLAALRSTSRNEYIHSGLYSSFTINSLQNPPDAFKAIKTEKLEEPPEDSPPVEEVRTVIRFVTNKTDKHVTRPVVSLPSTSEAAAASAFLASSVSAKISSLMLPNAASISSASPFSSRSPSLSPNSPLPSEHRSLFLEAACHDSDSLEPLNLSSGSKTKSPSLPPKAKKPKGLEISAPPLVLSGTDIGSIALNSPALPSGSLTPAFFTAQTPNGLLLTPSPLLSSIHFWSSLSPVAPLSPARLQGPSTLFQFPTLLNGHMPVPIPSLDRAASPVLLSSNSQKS
# Procedure, shortened: as §1
# FEV = target: T7, FEV (Homo sapiens, UniProt Q99581 1-238)
# T7 sequence: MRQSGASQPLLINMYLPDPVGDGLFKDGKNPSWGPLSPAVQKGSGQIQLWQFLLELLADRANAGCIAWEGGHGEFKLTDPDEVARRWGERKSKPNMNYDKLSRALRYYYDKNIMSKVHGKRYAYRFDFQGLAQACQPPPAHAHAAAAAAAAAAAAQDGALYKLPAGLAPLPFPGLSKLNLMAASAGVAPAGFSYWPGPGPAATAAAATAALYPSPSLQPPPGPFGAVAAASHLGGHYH
# Procedure, shortened: as §1
# ETV5 = ETV5 (Homo sapiens, UniProt P41161 1-510)
# Procedure, shortened: as §1
# SPIC = target: T8, SPIC (Homo sapiens, UniProt Q8N5J4 1-248)
# T8 sequence: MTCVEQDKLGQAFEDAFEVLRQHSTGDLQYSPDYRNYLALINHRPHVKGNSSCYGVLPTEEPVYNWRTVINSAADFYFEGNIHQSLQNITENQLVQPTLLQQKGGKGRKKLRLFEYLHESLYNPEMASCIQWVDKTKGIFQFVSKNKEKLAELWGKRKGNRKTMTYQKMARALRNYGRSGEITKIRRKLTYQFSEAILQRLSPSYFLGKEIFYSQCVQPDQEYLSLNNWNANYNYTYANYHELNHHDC
# Procedure, shortened: as §1
# ELF4 = ELF4 (Homo sapiens, UniProt Q99607 1-663)
# Procedure, shortened: as §1
# ELK4 = target: T9, ELK4 (Homo sapiens, UniProt P28324-2 1-405)
# T9 sequence: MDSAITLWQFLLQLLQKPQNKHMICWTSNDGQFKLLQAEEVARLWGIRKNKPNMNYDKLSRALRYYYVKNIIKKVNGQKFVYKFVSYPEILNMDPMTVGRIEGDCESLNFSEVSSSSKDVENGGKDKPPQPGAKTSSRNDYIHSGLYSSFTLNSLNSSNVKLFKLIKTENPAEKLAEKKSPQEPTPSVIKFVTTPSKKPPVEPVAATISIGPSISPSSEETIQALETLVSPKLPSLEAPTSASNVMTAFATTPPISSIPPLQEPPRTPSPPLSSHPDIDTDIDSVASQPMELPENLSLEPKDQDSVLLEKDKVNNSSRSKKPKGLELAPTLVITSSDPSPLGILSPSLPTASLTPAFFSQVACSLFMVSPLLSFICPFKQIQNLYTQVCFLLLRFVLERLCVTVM
# Procedure, shortened: as §1
# ETV2 = target: T10, ETV2 (Homo sapiens, UniProt O00321 1-342)
# T10 sequence: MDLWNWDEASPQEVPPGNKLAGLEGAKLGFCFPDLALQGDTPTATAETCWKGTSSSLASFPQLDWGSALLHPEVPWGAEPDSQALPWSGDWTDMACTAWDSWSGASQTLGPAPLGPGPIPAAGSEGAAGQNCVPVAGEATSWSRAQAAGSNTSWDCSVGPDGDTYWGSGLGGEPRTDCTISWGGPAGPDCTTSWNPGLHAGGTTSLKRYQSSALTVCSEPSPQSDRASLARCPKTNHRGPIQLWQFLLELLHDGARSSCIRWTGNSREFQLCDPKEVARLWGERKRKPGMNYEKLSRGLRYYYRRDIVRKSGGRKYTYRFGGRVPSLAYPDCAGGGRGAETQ
# Procedure, shortened: as §1
# ELF3 = target: T11, ELF3 (Homo sapiens, UniProt P78545 1-371)
# T11 sequence: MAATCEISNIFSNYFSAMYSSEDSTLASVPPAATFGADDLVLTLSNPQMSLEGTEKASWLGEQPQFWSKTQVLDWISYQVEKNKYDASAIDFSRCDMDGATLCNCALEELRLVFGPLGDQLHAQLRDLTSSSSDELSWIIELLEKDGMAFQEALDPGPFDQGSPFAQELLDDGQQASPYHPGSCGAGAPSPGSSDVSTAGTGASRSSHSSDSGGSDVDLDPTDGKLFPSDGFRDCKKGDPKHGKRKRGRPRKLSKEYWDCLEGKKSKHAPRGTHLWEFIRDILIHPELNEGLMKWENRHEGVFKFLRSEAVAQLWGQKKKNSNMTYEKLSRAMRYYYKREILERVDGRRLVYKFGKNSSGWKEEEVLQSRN
# Procedure, shortened: as §1
# ETV1 = ETV1 (Homo sapiens, UniProt P50549 1-477)
# Procedure, shortened: as §1
# SPIB, sequence (Q01892 whole entry): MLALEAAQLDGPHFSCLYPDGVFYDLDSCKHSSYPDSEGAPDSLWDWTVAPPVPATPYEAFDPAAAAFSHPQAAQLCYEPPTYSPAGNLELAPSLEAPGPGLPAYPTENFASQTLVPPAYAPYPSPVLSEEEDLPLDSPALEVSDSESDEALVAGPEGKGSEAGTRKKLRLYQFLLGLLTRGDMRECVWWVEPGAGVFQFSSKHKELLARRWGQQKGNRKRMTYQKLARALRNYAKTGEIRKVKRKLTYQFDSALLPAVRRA
# ELF1, sequence (P32519 whole entry): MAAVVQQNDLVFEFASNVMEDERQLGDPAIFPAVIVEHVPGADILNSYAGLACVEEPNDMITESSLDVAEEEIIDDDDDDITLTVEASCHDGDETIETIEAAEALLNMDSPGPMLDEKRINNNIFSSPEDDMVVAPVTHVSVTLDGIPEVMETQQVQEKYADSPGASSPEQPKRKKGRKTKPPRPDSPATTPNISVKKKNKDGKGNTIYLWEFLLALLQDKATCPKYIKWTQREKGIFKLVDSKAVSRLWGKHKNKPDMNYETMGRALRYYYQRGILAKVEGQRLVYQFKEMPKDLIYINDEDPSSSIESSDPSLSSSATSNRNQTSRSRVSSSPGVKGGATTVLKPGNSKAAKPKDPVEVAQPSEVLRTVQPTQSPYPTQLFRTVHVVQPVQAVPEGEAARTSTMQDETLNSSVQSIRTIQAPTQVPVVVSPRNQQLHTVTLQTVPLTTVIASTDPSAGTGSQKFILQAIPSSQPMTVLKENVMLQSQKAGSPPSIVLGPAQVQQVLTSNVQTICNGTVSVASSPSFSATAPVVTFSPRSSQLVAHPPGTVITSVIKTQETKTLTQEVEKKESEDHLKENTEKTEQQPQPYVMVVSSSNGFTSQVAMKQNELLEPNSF
# ETV5, sequence (P41161 whole entry): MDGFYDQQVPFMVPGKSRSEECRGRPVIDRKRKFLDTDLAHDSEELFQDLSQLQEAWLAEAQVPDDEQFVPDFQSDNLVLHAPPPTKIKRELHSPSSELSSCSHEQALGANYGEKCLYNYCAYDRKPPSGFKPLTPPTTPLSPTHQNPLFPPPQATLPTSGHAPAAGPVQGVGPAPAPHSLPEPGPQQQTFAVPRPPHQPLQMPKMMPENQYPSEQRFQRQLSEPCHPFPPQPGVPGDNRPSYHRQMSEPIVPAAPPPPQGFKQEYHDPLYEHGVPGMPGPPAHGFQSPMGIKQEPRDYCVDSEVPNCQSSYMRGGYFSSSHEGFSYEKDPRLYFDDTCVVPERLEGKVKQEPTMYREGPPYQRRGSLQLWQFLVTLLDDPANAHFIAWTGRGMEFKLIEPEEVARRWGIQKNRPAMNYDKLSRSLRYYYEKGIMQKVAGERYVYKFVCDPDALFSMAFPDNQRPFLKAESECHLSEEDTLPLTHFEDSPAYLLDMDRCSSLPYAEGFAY
# ELF4, sequence (Q99607 whole entry): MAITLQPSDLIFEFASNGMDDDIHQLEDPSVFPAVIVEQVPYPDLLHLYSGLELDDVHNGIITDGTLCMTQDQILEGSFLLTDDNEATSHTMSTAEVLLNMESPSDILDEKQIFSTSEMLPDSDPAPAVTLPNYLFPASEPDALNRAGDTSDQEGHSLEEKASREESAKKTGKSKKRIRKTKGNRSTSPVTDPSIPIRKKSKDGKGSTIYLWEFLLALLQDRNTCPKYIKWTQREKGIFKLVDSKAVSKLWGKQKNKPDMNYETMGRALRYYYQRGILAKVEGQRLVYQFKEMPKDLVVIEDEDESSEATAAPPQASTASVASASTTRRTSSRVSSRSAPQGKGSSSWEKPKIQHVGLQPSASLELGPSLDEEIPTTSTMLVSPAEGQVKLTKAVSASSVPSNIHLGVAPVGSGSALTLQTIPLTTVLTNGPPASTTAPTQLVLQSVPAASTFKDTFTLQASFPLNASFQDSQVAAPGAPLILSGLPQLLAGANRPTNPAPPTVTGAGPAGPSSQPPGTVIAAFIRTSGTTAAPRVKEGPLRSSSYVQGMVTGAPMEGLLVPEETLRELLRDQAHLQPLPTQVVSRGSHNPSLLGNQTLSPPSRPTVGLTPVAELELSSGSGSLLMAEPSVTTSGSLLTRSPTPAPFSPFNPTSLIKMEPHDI
# ETV1, sequence (P50549 whole entry): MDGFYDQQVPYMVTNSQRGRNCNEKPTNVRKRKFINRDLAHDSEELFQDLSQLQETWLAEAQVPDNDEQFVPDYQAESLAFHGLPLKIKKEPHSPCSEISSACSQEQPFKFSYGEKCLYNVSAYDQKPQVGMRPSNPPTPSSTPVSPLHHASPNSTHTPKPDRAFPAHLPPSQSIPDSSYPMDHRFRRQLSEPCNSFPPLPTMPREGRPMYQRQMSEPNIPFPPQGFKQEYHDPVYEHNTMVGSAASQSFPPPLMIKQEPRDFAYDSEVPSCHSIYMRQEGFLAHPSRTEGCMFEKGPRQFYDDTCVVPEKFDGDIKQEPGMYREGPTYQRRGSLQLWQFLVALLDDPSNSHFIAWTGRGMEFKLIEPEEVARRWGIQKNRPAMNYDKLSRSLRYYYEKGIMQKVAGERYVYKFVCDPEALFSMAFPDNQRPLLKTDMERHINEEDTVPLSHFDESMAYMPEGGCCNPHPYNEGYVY
Sequence,binding signal (FLI1),binding signal (ELK1),binding signal (GABPA),binding signal (ERG),binding signal (ELF1),binding signal (EHF),binding signal (SPI1),binding signal (SPIB),binding signal (ELK3),binding signal (FEV),binding signal (ETV5),binding signal (SPIC),binding signal (ELF4),binding signal (ELK4),binding signal (ETV2),binding signal (ELF3),binding signal (ETV1)
ATACGG,"1.19 fold enrichment (6-mer frequency, TF over GST control)","1.16 fold enrichment (6-mer frequency, TF over GST control)","1.17 fold enrichment (6-mer frequency, TF over GST control)","1.23 fold enrichment (6-mer frequency, TF over GST control)","1.19 fold enrichment (6-mer frequency, TF over GST control)","1.2 fold enrichment (6-mer frequency, TF over GST control)","1.31 fold enrichment (6-mer frequency, TF over GST control)","1.23 fold enrichment (6-mer frequency, TF over GST control)","1.23 fold enrichment (6-mer frequency, TF over GST control)","1.16 fold enrichment (6-mer frequency, TF over GST control)","1.25 fold enrichment (6-mer frequency, TF over GST control)","1.2 fold enrichment (6-mer frequency, TF over GST control)","1.2 fold enrichment (6-mer frequency, TF over GST control)","1.03 fold enrichment (6-mer frequency, TF over GST control)","1.22 fold enrichment (6-mer frequency, TF over GST control)","1.25 fold enrichment (6-mer frequency, TF over GST control)","1.21 fold enrichment (6-mer frequency, TF over GST control)"
ACTACA,"1.32 fold enrichment (6-mer frequency, TF over GST control)","1.21 fold enrichment (6-mer frequency, TF over GST control)","1.32 fold enrichment (6-mer frequency, TF over GST control)","1.16 fold enrichment (6-mer frequency, TF over GST control)","1.19 fold enrichment (6-mer frequency, TF over GST control)","1.15 fold enrichment (6-mer frequency, TF over GST control)","1.13 fold enrichment (6-mer frequency, TF over GST control)","1.28 fold enrichment (6-mer frequency, TF over GST control)","1.11 fold enrichment (6-mer frequency, TF over GST control)","1.17 fold enrichment (6-mer frequency, TF over GST control)","1.24 fold enrichment (6-mer frequency, TF over GST control)","1.06 fold enrichment (6-mer frequency, TF over GST control)","1.16 fold enrichment (6-mer frequency, TF over GST control)","1.07 fold enrichment (6-mer frequency, TF over GST control)","1.11 fold enrichment (6-mer frequency, TF over GST control)","1.04 fold enrichment (6-mer frequency, TF over GST control)","1.22 fold enrichment (6-mer frequency, TF over GST control)"
CCGGGT,"1.2 fold enrichment (6-mer frequency, TF over GST control)","1.06 fold enrichment (6-mer frequency, TF over GST control)","1.01 fold enrichment (6-mer frequency, TF over GST control)","1.12 fold enrichment (6-mer frequency, TF over GST control)","1.13 fold enrichment (6-mer frequency, TF over GST control)","1.17 fold enrichment (6-mer frequency, TF over GST control)","1.01 fold enrichment (6-mer frequency, TF over GST control)","1.16 fold enrichment (6-mer frequency, TF over GST control)",,"1.02 fold enrichment (6-mer frequency, TF over GST control)","1.26 fold enrichment (6-mer frequency, TF over GST control)","1.19 fold enrichment (6-mer frequency, TF over GST control)","1.15 fold enrichment (6-mer frequency, TF over GST control)","1.09 fold enrichment (6-mer frequency, TF over GST control)","1.15 fold enrichment (6-mer frequency, TF over GST control)","1.12 fold enrichment (6-mer frequency, TF over GST control)","1.17 fold enrichment (6-mer frequency, TF over GST control)"

# Source: publication PMC7862700, “An all-to-all approach to the identification of sequence-specific readers for epigenetic DNA modifications on cytosine”
